The values that follow come from PubChem BioAssay (NCATS).

Inconclusive results are not listed. Calls of active or inactive are those of the source. Calls come from the whole dose curve; as a rule, active = well fitted inhibition curve with a large enough effect; inconclusive = small, poorly fitted or top-dose-only effect; inactive = flat fitted curve, though single readings scatter.

What all share (assay): qHTS profiling for inhibitors of Plasmodium falciparum proliferation (AID 504749); note: nearly all actives have a fitted effect of over 60% in size
Conditions in all cases: P. falciparum in erythrocytes, SYBR Green DNA, 72 h; series mostly up to 28.7 µM
Background: Quantitative high-throughput screening tests each substance at several concentrations.

The test system of one test is CP247. A digest of the protocol: (§1)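 P. falciparum-infected erythrocytes (0.3% parasitemia, 2.5% hematocrit final) were exposed to compounds for 72 h at 37 C in 5% CO2, then lysed with SYBR Green buffer overnight at room temperature; parasite DNA fluorescence was normalized to artemisinin and DMSO controls.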
The subject of another test is CP250. Put shortly:
as §1

The test system of another test is CP252. Put shortly:
as §1

The subject of another test is CP256. A digest of the protocol: as §1
The subject of the next test is CP260. A digest of the protocol:
as §1

For another test, the system named is CP262. Put shortly: as §1
The subject of the next test is CP265. A digest of the protocol: as §1
The next test deals with CP266. A digest of the protocol:
as §1

The next test concerns CP268. A digest of the protocol: as §1
In a further test the test system is CP269. A digest of the protocol: as §1
A further test relates to CP286. Put shortly:
as §1

In another test the test system is CP291. Put shortly: as §1
The subject of a further test is CP297. A digest of the protocol: as §1
The next test has as its system CP305. Put shortly:
as §1

For the next test, the system named is CP315. A digest of the protocol: as §1
Another test concerns CP325. Put shortly: as §1
The test system of the next test is CP329. Put shortly: as §1
Another test deals with CP335. Put shortly:
as §1

The test system of another test is DFO2036. A digest of the protocol:
as §1

The subject of another test is DIV14. Put shortly:
as §1
Potency is the fitted concentration of half-maximal effect.

Turning to `CCCc1cc(=O)[nH]c(=S)[nH]1`, the Potency entry with CP247, with CP250, with CP252, in the test on CP256, in the test with CP260 and in the test on CP262 was “inactive” in each case. In addition, the Potency result in the test on CP265, in the test with CP266, in the test with CP268, with CP269, in the test with CP286 and with CP291 was “inactive” in each case. The Potency entry with CP297, with CP305, in the test on CP315, in the test on CP325, with CP329 and in the test with CP335 was “inactive” throughout. Besides, the Potency result with DFO2036 and in the test with DIV14 was “inactive” each time.
In the case of `CN(C)C(=O)COC(=O)Cc1ccc(OC(=O)c2ccc(N=C(N)N)cc2)cc1`, the Potency entry in the test with CP247, with CP250, with CP252, with CP256, with CP260 and in the test on CP262 was “inactive” throughout. Also, the Potency entry in the test on CP265, in the test with CP266, in the test with CP268, with CP269, in the test on CP286 and with CP291 was “inactive” throughout. The Potency entry in the test on CP297, with CP305, in the test with CP315, in the test with CP325, in the test on CP329 and with CP335 was “inactive” each time. The Potency entry in the test on DFO2036 and in the test on DIV14 was “inactive” in each case.
`Nc1ccn([C@@H]2O[C@H](CO)[C@@H](O)C2O)c(=O)n1` (some centres not stated): the Potency entry in the test with CP247, with CP250, with CP252, in the test with CP256, in the test with CP260 and with CP262 was “inactive” each time. The Potency entry with CP265, in the test on CP266, in the test on CP268, with CP269, with CP286 and in the test with CP291 was “inactive” each time. For the same compound, the Potency entry in the test on CP297, in the test with CP305, in the test on CP315, in the test with CP325, in the test on CP329 and in the test with CP335 was “inactive” each time. Moreover, the Potency result in the test on DFO2036 and with DIV14 was “inactive” throughout.
Turning to `C=CCc1cc(OC)c(O)c(C(=O)NCCO)c1`, the Potency entry in the test on CP247, with CP250, with CP252, with CP256, in the test on CP260 and with CP262 was “inactive” in each case. Moreover, the Potency result with CP265, with CP266, with CP268, with CP269, in the test on CP286 and with CP297 was “inactive” in each case. Further, the Potency result with CP305, in the test with CP315, in the test with CP325, with CP329, with CP335 and in the test on DFO2036 was “inactive” each time. Further, in the test on DIV14, the Potency result was “inactive”.
For `C=C(c1ccc(C(=O)O)cc1)c1cc2c(cc1C)C(C)(C)CCC2(C)C`, the Potency entry in the test with CP247, with CP250, with CP252, with CP256, in the test on CP262 and in the test with CP265 was “inactive” in each case. Besides, the Potency entry with CP266, in the test on CP268, in the test on CP269, in the test with CP291, in the test on CP297 and with CP305 was “inactive” in each case. In addition, the Potency result with CP315, in the test with CP325, in the test on CP329 and in the test with DFO2036 was “inactive” in each case.
As to `CCC(C)(Oc1ccc(C2(c3ccc(OC(C)(CC)C(=O)O)cc3)CCCCC2)cc1)C(=O)O` (configuration not stated), the Potency entry with CP247, in the test with CP250, in the test with CP252, with CP256, in the test on CP262 and in the test with CP265 was “inactive” in each case. Moreover, the Potency entry with CP266, in the test on CP268, with CP269, in the test on CP286, in the test on CP291 and in the test on CP297 was “inactive” in each case. In addition, the Potency result with CP305, in the test on CP315, in the test on CP325, with CP329, in the test with CP335 and in the test with DFO2036 was “inactive” in each case. Also, the Potency entry in the test on DIV14 was “inactive”.
Consider `O=P(O)(O)C(O)(Cn1ccnc1)P(=O)(O)O`, for which the Potency entry in the test with CP247, in the test on CP250, in the test on CP252, in the test with CP256, with CP260 and in the test with CP262 was “inactive” throughout. Besides, the Potency entry with CP265, in the test on CP266, in the test with CP268, in the test on CP269, with CP286 and in the test on CP291 was “inactive” in each case. The Potency entry with CP297, in the test on CP305, in the test on CP315, in the test on CP325, with CP329 and with CP335 was “inactive” throughout. Further, the Potency entry with DFO2036 and in the test with DIV14 was “inactive” each time.
With `CN(C)c1ccc2nc3ccc(=[N+](C)C)cc-3sc2c1`, the Potency in the test with CP247 is 141 nM (active); in the test with CP250, 141 nM (active); with CP252 it was 89.1 nM (active); with CP256, 63.1 nM (active); with CP260, 25.1 nM (active); in the test with CP262 it was 19 nM (active). Further, the Potency is 89.1 nM (active) in the test with CP265; 75.7 nM (active) in the test on CP266; 37.9 nM (active) in the test with CP268; 84.9 nM (active) in the test with CP269; 12.6 nM (active) in the test on CP286; 53.6 nM (active) with CP291. Further, the Potency in the test with CP297 was 67.5 nM (active); with CP305, 21.3 nM (active); in the test on CP315, 151 nM (active); in the test with CP325, 47.8 nM (active); with CP329, 60.1 nM (active); with CP335, 37.9 nM (active). Besides, the Potency in the test on DFO2036 was 70.8 nM (active); in the test on DIV14 it was 26.9 nM (active).
For the compound `Cc1cc(=O)c2c(O)c3c(O)cc(=O)c4c3c3c(cc(O)c1c23)C(C)(C)C=4O`, the Potency was 1780 nM (active) in the test with CP247; 1410 nM (active) in the test with CP250; 1260 nM (active) in the test on CP252; 1580 nM (active) in the test with CP256; 1580 nM (active) in the test with CP260; 1580 nM (active) in the test on CP265. Further, the Potency is 2690 nM (active) in the test on CP269; 1580 nM (active) in the test on CP286; 2690 nM (active) with CP291; 3380 nM (active) in the test on CP305; 2130 nM (active) in the test with CP329; 2390 nM (active) in the test on CP335. Besides, the Potency was 1120 nM (active) with DFO2036 and 2390 nM (active) in the test on DIV14.
As to `COc1ccc2cc([C@H](C)C(=O)O)ccc2c1`, the Potency entry in the test on CP247, with CP250, in the test on CP252, with CP256, in the test on CP262 and in the test with CP265 was “inactive” throughout. Further, the Potency result with CP266, in the test with CP268, with CP269, in the test with CP291, in the test on CP297 and in the test with CP305 was “inactive” throughout. The Potency result with CP315, in the test on CP325, with CP329, in the test with DFO2036 and in the test with DIV14 was “inactive” each time.
In the case of `O=C1c2ccccc2-c2n[nH]c3cccc1c23`, the Potency entry in the test with CP247, in the test on CP250, in the test on CP252, in the test on CP256, in the test with CP260 and with CP262 was “inactive” throughout. For the same compound, the Potency result in the test with CP265, in the test on CP266, in the test on CP268, with CP269, with CP286 and with CP291 was “inactive” each time. In addition, the Potency entry in the test with CP297, in the test with CP305, in the test with CP315, in the test with CP325, in the test with CP329 and in the test with DFO2036 was “inactive” throughout. In addition, the Potency entry in the test on DIV14 was “inactive”.
As for `Nc1nc(Cl)nc2c1ncn2[C@H]1C[C@H](O)[C@@H](CO)O1`, the Potency entry in the test with CP247, in the test with CP250, in the test with CP252, with CP256, in the test on CP260 and with CP265 was “inactive” in each case. The Potency result in the test on CP286 and in the test on DFO2036 was “inactive” each time.
